Data from PubChem BioAssay AID1159580 (chemical genetic matrix, 2015).
The whole screen tested about 5,500 compounds, of which about 2,000 (36%) were called active. Roughly 18% stayed inconclusive and do not appear here. Rule as the data show it: active = normalized growth mostly below about 0.91 (no sharp cut-off); inconclusive = no clear call, values can overlap the other calls; inactive = mostly above about 0.92. Some of the results follow.

Test: chemical genetic growth profiling, strain panel (AID 1159580);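 also: tested at 20 µM; growth read once vehicle control cultures reached saturation at 30 °C; 1 = growth at the plate median or of vehicle wells; lower values mean less growth of the strain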
Details: S. cerevisiae deletion strains, growth OD
[1] = locus YAR019C, strain CDC15, stronger effect = lower value
[2] = locus YBL105C, strain PKC1, stronger effect = lower value
[3] = locus YBR135W, strain CKS1, stronger effect = lower value
[4] = locus YBR136W, strain MEC1, stronger effect = lower value
[5] = locus YBR160W, strain CDC28, stronger effect = lower value
[6] = locus YDL017W, strain CDC7, stronger effect = lower value
[7] = locus YDL028C, strain MPS1, stronger effect = lower value
[8] = locus YDL101C, strain DUN1, stronger effect = lower value
[9] = locus YDL108W, strain KIN28, stronger effect = lower value
[10] = locus YDL132W, strain cdc53, stronger effect = lower value
[11] = locus YDL214C, strain PRR2, stronger effect = lower value
[12] = locus YDR052C, strain DBF4, stronger effect = lower value
[13] = locus YDR054C, strain cdc34, stronger effect = lower value
[14] = locus YDR226W, strain ADK1, stronger effect = lower value
[15] = locus YDR477W, strain SNF1, stronger effect = lower value
[16] = locus YER123W, strain YCK3, stronger effect = lower value
[17] = locus YER133W, strain GLC7, stronger effect = lower value
[18] = locus YFL009W, strain cdc4, stronger effect = lower value
[19] = locus YFL029C, strain CAK1, stronger effect = lower value
[20] = locus YFR003C, strain YPI1, stronger effect = lower value
[21] = locus YFR019W, strain FAB1, stronger effect = lower value
[22] = locus YFR028C, strain CDC14, stronger effect = lower value
[23] = locus YGR040W, strain KSS1, stronger effect = lower value
[24] = locus YGR052W, strain FMP48, stronger effect = lower value
[25] = locus YGR092W, strain DBF2, stronger effect = lower value
[26] = locus YHR030C, strain SLT2, stronger effect = lower value
[27] = locus YHR079C, strain IRE1, stronger effect = lower value
[28] = locus YHR082C, strain KSP1, stronger effect = lower value
[29] = locus YHR205W, strain SCH9, stronger effect = lower value
[30] = locus YIL147C, strain SLN1, stronger effect = lower value
[31] = locus YJL095W, strain BCK1, stronger effect = lower value
[32] = locus YJL128C, strain PBS2, stronger effect = lower value
[33] = locus YJL157C, strain FAR1, stronger effect = lower value
[34] = locus YJR016C, strain ILV3, stronger effect = lower value
[35] = locus YJR066W, strain TOR1 (second series), stronger effect = lower value
[36] = locus YJR066W, strain TOR1, stronger effect = lower value
[37] = locus YKL048C, strain ELM1, stronger effect = lower value
[38] = locus YKL067W, strain YNK1, stronger effect = lower value
[39] = locus YKL101W, strain HSL1, stronger effect = lower value
[40] = locus YKL193C, strain SDS22, stronger effect = lower value
[41] = locus YKL203C, strain TOR2, stronger effect = lower value
[42] = locus YLR113W, strain HOG1, stronger effect = lower value
[43] = locus YLR133W, strain CKI1, stronger effect = lower value
[44] = locus YLR403W, strain SFP1, stronger effect = lower value
[45] = locus YML070W, strain DAK1, stronger effect = lower value
[46] = locus YMR001C, strain CDC5, stronger effect = lower value
[47] = locus YMR205C, strain PFK2 (second series), stronger effect = lower value
[48] = locus YMR277W, strain FCP1, stronger effect = lower value
[49] = locus YNL006W, strain LST8, stronger effect = lower value
[50] = locus YNL020C, strain ARK1, stronger effect = lower value
[51] = locus YNL161W, strain CBK1, stronger effect = lower value
[52] = locus YNL183C, strain NPR1, stronger effect = lower value
[53] = locus YNL207W, strain RIO2, stronger effect = lower value
[54] = locus YNL222W, strain SSU72, stronger effect = lower value
[55] = locus YNL307C, strain MCK1 (second series), stronger effect = lower value
[56] = locus YOL078W, strain AVO1, stronger effect = lower value
[57] = locus YOL136C, strain PFK27, stronger effect = lower value
[58] = locus YOR061W, strain CKA2, stronger effect = lower value
[59] = locus YOR119C, strain RIO1, stronger effect = lower value
[60] = locus YOR231W, strain MKK1, stronger effect = lower value
[61] = locus YOR329C, strain SCD5, stronger effect = lower value
[62] = locus YPL031C, strain PHO85, stronger effect = lower value
[63] = locus YPL153C, strain RAD53, stronger effect = lower value
[64] = locus YPL204W, strain HRR25, stronger effect = lower value
[65] = locus YPL209C, strain IPL1, stronger effect = lower value
[66] = locus YPL256C, strain CLN2, stronger effect = lower value
[67] = locus YPR025C, strain CCL1, stronger effect = lower value
[68] = locus YPR106W, strain ISR1, stronger effect = lower value
[69] = locus YPR111W, strain DBF20, stronger effect = lower value
[70] = strain NNK1, stronger effect = lower value
[71] = strain TSCII, stronger effect = lower value

Measured: normalized growth

O=C(c1ccc2ccccc2c1)N1CCN(c2ccnc3cc(Cl)ccc23)CC1
inactive: [1] 1 | [2] 1 | [3] 0.997 | [4] 0.997 | [5] 0.995 | [6] 0.998 | [7] 0.991 | [8] 0.994 | [9] 0.99 | [10] 0.987 | [11] 0.957 | [12] 0.988 | [13] 0.981 | [14] 1 | [15] 0.958 | [16] 0.947 | [17] 0.965 | [18] 0.993 | [19] 1 | [20] 1 | [21] 0.941 | [22] 0.997 | [23] 0.959 | [24] 1.08 | [25] 0.977 | [27] 0.968 | [28] 1.01 | [29] 0.904 | [30] 0.996 | [31] 0.94 | [32] 0.98 | [33] 0.974 | [34] 0.998 | [35] 0.947 | [36] 0.96 | [37] 0.974 | [38] 0.962 | [39] 0.958 | [40] 0.992 | [41] 0.991 | [42] 0.955 | [43] 0.95 | [44] 0.951 | [45] 0.959 | [46] 0.992 | [47] 0.973 | [48] 0.995 | [49] 0.995 | [50] 0.945 | [51] 0.997 | [52] 0.953 | [53] 0.994 | [54] 0.995 | [55] 0.921 | [56] 0.997 | [57] 0.952 | [58] 0.973 | [59] 1.03 | [60] 0.955 | [61] 0.995 | [62] 0.953 | [63] 0.962 | [64] 0.939 | [65] 0.998 | [66] 0.929 | [67] 0.988 | [68] 0.999 | [69] 0.984 | [70] 0.987 | [71] 0.998
active: [26] 0.821

O=C(Nc1ccc(C(F)(F)F)cc1)N1CCN(c2ccnc3cc(Cl)ccc23)CC1
inactive: [1] 0.984 | [2] 0.977 | [3] 0.987 | [4] 0.973 | [5] 0.973 | [6] 0.994 | [7] 0.981 | [8] 0.982 | [9] 0.983 | [10] 0.995 | [11] 1.01 | [12] 0.983 | [13] 0.975 | [14] 0.983 | [15] 0.997 | [16] 1.02 | [17] 1.01 | [18] 0.985 | [19] 0.965 | [20] 0.988 | [21] 0.999 | [22] 0.984 | [23] 1 | [24] 1.08 | [25] 0.975 | [26] 1.08 | [27] 1.04 | [28] 1.1 | [29] 0.995 | [30] 0.981 | [31] 1.1 | [32] 0.993 | [33] 1 | [34] 0.993 | [35] 1.02 | [36] 1.11 | [37] 0.996 | [38] 0.992 | [39] 1.01 | [40] 0.988 | [41] 1.06 | [42] 1.01 | [43] 0.994 | [44] 1.02 | [45] 1.01 | [46] 0.98 | [47] 1.01 | [48] 0.99 | [49] 0.991 | [50] 1 | [51] 0.978 | [52] 1.04 | [53] 0.99 | [54] 0.982 | [55] 0.979 | [56] 0.991 | [57] 1.01 | [58] 1.01 | [59] 1.06 | [60] 1.02 | [61] 0.991 | [62] 1.01 | [63] 1.01 | [64] 0.997 | [65] 0.984 | [66] 1 | [67] 0.983 | [68] 0.986 | [69] 0.979 | [70] 0.979 | [71] 0.977

CC1CCN(C(=O)CC#N)CC1
inactive: locus YAL013W, strain DEP1, stronger effect = lower value 1 | locus YBR229C, strain ROT2, stronger effect = lower value 1 | [8] 1.02 | locus YDL134C, strain PPH21, stronger effect = lower value 0.986 | locus YDR150W, strain NUM1, stronger effect = lower value 1.02 | locus YEL061C, strain CIN8, stronger effect = lower value 1.03 | locus YGR078C, strain PAC10, stronger effect = lower value 1 | [26] 1.06 | locus YHR087W, strain rtc3, stronger effect = lower value 1.02 | locus YJL187C, strain SWE1, stronger effect = lower value 0.981 | locus YJR043C, strain POL32, stronger effect = lower value 0.999 | locus YJR075W, strain HOC1, stronger effect = lower value 1.01 | locus YLR039C, strain RIC1, stronger effect = lower value 1.08 | locus YLR058C, strain SHM2 (second series), stronger effect = lower value 0.995 | locus YLR085C, strain ARP6, stronger effect = lower value 1.01 | locus YLR262C, strain YPT6, stronger effect = lower value 1.1 | locus YML094W, strain GIM5, stronger effect = lower value 0.991 | locus YMR219W, strain ESC1, stronger effect = lower value 1 | locus YMR263W, strain SAP30, stronger effect = lower value 0.985 | locus YNL153C, strain GIM3, stronger effect = lower value 1.01 | locus YNL298W, strain CLA4 (second series), stronger effect = lower value 0.957 | locus YNL322C, strain KRE1, stronger effect = lower value 0.992 | locus YNR030W, strain Alg12, stronger effect = lower value 0.981 | locus YOL006C, strain TOP1, stronger effect = lower value 1.01 | locus YPL055C, strain LGE1, stronger effect = lower value 0.979 | locus YPL241C, strain CIN2, stronger effect = lower value 0.996 | locus YPR135W, strain CTF4, stronger effect = lower value 1.02
